From PubChem BioAssay (NCI)
Compounds without any hit were thinned out: in the full panel of roughly 83,000, 20% have a hit.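 Step 1: grow cells in 96-well plates. Step 2: add test compound at a single concentration. Step 3: incubate 48 h. Step 4: record percent growth.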 Values without a mark were called inactive. The calls were made as follows: active = growth percent below 10; inactive = the rest.

What follows are compounds tested on MDA-MB-468 breast (assay: NCI-60 one-dose screen, 48 h (100 = growth as untreated, 0 = no growth, -100 = all killed)). Conditions: 10 µM unless noted.
For `N#Cc1c(-c2cccs2)cc(-c2cnccn2)nc1SCC(=O)NNC(=S)Nc1ccc(F)cc1`, the growth was 122%. For `COc1ccc(NC(=O)c2cccc(C3CCc4c(cc(OC)c(OC)c4OC)O3)c2)cc1` (stereo not drawn), the growth was 22%. Compound `CCOC(=O)CCCS(C)(=O)=O` has a growth of 126%.
